# Test results published in PubChem BioAssay (NCATS).
# Results filed as inconclusive are left out. A call without a number means that no potency is given here. Calls of active or inactive are those of the source. Calls come from the whole dose curve; as a rule, active = well fitted inhibition curve with a large enough effect; inconclusive = small, poorly fitted or top-dose-only effect; inactive = flat fitted curve, though single readings scatter.
# Target: Ubiquitin carboxyl-terminal hydrolase 1 (Homo sapiens) (UniProt O94782)
# Assay: Inhibitors of USP1/UAF1: Pilot qHTS (AID 504865); note: nearly all actives have a fitted effect of over 35% in size
# Conditions: purified USP1/UAF1, Ub-rhodamine cleavage fluorescence; series mostly up to 114 µM
# Method in brief: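 Deubiquitinase activity followed as kinetic rhodamine fluorescence release from 150 nM Ub-Rho. 1 nM USP1/UAF1 with compound, after 15 min room-temperature preincubation, in HEPES pH 7.8 buffer containing TCEP, EDTA, BSA and Tween-20.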
# Potency is the fitted concentration of half-maximal effect.
# Ubiquitin carboxyl-terminal hydrolase 1 (Homo sapiens), sequence (O94782 whole entry, looked up): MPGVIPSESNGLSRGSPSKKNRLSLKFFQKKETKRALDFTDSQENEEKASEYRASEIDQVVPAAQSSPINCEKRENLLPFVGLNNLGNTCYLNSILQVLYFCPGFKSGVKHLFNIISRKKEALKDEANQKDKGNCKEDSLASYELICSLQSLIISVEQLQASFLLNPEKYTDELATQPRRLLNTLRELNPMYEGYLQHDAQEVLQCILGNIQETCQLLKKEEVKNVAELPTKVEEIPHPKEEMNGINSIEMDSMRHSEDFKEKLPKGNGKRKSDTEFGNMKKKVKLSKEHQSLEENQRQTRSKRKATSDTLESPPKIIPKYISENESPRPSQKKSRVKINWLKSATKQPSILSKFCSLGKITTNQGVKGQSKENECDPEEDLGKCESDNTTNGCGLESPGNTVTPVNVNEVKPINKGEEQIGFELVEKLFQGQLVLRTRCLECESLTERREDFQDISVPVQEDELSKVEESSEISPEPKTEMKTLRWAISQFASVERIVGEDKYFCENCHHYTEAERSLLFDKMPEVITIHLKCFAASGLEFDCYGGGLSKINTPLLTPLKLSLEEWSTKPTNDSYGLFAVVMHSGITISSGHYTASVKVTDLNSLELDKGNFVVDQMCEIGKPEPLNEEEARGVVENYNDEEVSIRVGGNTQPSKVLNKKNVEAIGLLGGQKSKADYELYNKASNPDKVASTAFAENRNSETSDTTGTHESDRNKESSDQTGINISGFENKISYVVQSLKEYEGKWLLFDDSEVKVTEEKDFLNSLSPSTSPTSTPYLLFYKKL
row,SMILES,Potency
1,Nc1ccc(C(=O)NCC(=O)O)cc1,inactive
2,C[N+]1(CC2COC(c3ccccc3)(C3CCCCC3)O2)CCCCC1 (stereo not drawn),inactive
3,CC1=C(C(=O)O)N2C(=O)[C@@H](NC(=O)[C@H](N)c3ccccc3)[C@H]2SC1,inactive
4,Cc1ccc(-c2ncc(Cl)cc2-c2ccc(S(C)(=O)=O)cc2)cn1,inactive
5,O=[N+]([O-])c1cccc(S(=O)(=O)NCCNS(=O)(=O)c2cccc([N+](=O)[O-])c2)c1,inactive
6,NC(=O)n1c(O)c(C(=O)c2cccs2)c2cc(Cl)ccc21,inactive
7,CCc1oc2ccccc2c1C(=O)c1cc(Br)c(O)c(Br)c1,31.6 µM (active)
8,NS(=O)(=O)Cc1noc2ccccc12,inactive
9,CC(=O)OCC(=O)[C@H]1CC[C@H]2[C@@H]3CCC4=CC(=O)CC[C@]4(C)[C@H]3CC[C@]12C,inactive
10,Cn1c(=O)c2[nH]c(Br)nc2n(C)c1=O,inactive
11,CC(C)Nc1cccnc1N1CCN(C(=O)c2cc3cc(NS(C)(=O)=O)ccc3[nH]2)CC1,inactive
12,CN1CCC(OC(c2ccccc2)c2ccccc2)CC1,inactive
13,CC(C)=CCOc1ccc(/C=C/C(=O)c2ccc(OCC=C(C)C)cc2OCC(=O)O)cc1,79.4 µM (active)
14,CCC(C(=O)OCCOCCN(CC)CC)c1ccccc1 (stereo not drawn),inactive
15,COc1cc(NS(=O)(=O)c2ccc(N)cc2)ncn1,inactive
16,Cc1cccc(C)c1NC(=O)CN1CCCC1,inactive
17,c1ccc(CC2=NCCN2)cc1,inactive
18,Cc1ccc(S(=O)(=O)NC(=O)NC2CCCC2)cc1,inactive
19,O=C(O)CCc1nc2ccccc2[nH]1,inactive

row,SMILES,Potency
1,CCC(Cc1c(I)cc(I)c(N)c1I)C(=O)O (stereo not drawn),inactive
2,Cc1ccccc1OCC(O)CO (stereo not drawn),inactive
3,Nc1ccc(S(=O)(=O)NCc2ccccc2)cc1,inactive
4,COc1cc(C)nc(-n2nc(C)cc2OC)n1,inactive
5,O=C(O)P(=O)(O)O,inactive
6,CC(C)CCCC(C)N (stereo not drawn),inactive
7,CCNC(=O)/C=C/c1cccc(Br)c1,inactive
8,CCN(CC)CCNC(=O)COc1ccc(OC)cc1,inactive
9,CCN(CC)CCOc1ccccc1C(=O)CCc1ccccc1,inactive
10,Cc1cc(CC(=O)O)c(C)n1-c1ccc(Cl)cc1,inactive
11,CC(C)[N+](C)(C)CC(O)COc1cccc2ccccc12 (stereo not drawn),inactive
12,OC1C(O)C(O)C(O)C(O)C1O (stereo not drawn),inactive
13,CC(C)Cc1ccc(CC(=O)O)cc1,inactive
14,CCC1Nc2cc(Cl)c(S(N)(=O)=O)cc2S(=O)(=O)N1 (stereo not drawn),inactive
15,O=C(Oc1cccc2cccnc12)c1ccccc1,inactive
16,CN(C)CCOC(c1ccc(Cl)cc1)c1ccccn1 (stereo not drawn),inactive
17,CC(=O)NCCCCCC(=O)O,inactive
18,CC1CCc2c(N3CCC(O)CC3)c(F)cc3c(=O)c(C(=O)O)cn1c23 (stereo not drawn),inactive
19,O=C(NCCc1c[nH]c2ccccc12)c1cccnc1,inactive
